Test results taken from PubChem BioAssay (EPA / NIEHS).
Records with an inconclusive call do not appear. The source made the active and inactive calls. The calls were made as follows, unless noted: active = hit-call score of the fitted dose curve at least 0.9, where 1 is the maximum; inconclusive = response in the unintended direction; inactive = score below 0.9.

Assays:
[1] = CCTE_Shafer_MEA_acute_spike_number: CCTE's Neural Acute Assay for Total Number of Spikes, Shafer Lab (AID 2284008; active = hit-call score of the fitted dose curve at least 0.9, where 1 is the maximum; inactive = score below 0.9;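 as to AC50: curve fitted for decrease in spike count so AC50 reflects inhibitors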)
How it was run: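 Cortical neurons from rat, matured to DIV 13 or 15 on microelectrode arrays, are recorded at 37 C before and during 40-min exposure to 0.03-40 uM compound. Wells need >/= 10 active electrodes.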

[2] = CCTE_Shafer_MEA_acute_firing_rate_mean: CCTE's Neural Acute Assay for Mean Firing Rate, Shafer Lab (AID 2284009; active = hit-call score of the fitted dose curve at least 0.9, where 1 is the maximum; inactive = score below 0.9;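 also: analyzed for loss of signal so actives lower firing rate relative to DMSO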)
How it was run: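 Primary rat cortical neurons on 16-electrode MEA wells were exposed on DIV 13 or 15 to compound (0.03-40 uM). Spike counts per recording time, averaged over electrodes, were compared between 40-min baseline and 40-min post-exposure recordings as percent change.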

[3] = test system: DIO1 (gene 1733); assay: CCTE_GLTED_hDIO1: CCTE's human Deiodinase 1 (DIO1) Inhibition Assay, Great Lakes Toxicology and Ecology Division (GLTED) Lab (AID 2283987);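 also: isolated human DIO1 enzyme in a cell-free setup rather than cells; enzyme activity read as free iodide liberated from substrate via Sandell-Kolthoff colorimetry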
How it was run: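 Cell-free hDIO1 assay, triplicate plates. Absorbance of the Sandell-Kolthoff reaction reports enzyme-liberated iodide; iodinated chemicals or nitrite, iron and thiocyanate may interfere.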

[4] = target: Retinoic acid receptor RXR-alpha (Homo sapiens) (UniProt P19793); assay: TOX21_TR_RXR_BLA_Antagonist_Followup_ratio: Tox21 Thyroid Hormone Receptor beta Retinoid X Receptor alpha (RXRa) Antagonism Beta-lactamase (BLA) Follow-Up Assay, Ratio (AID 2283972)
How it was run: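 Antagonist mode used GAL4 UAS-driven beta-lactamase in HEK293T cells expressing RXRa, treated for 16 h with compound concentration series. Activity was taken from the blue/green (460:530 nm) ratio of cleaved to uncleaved substrate.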

[5] = TOX21_TR_RXR_BLA_Antagonist_Followup_viability: Viability Assessment in the Tox21 Thyroid Hormone Receptor beta Retinoid X Receptor alpha (RXRa) Antagonism Beta-lactamase (BLA) Follow-Up Assay (AID 2283979)
How it was run: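 Follow-up compounds (11 concentrations, triplicate) were incubated 16 h at 37C/5% CO2 with HEK293T RXRa-bla cells seeded at 2,500/well in charcoal-stripped-serum medium. ATP content by CellTiter-Glo luminescence gave viability; curves fitted in both directions against DMSO.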

[6] = target: Nucleoli Translocation, AR (gene 367) (UniProt P10275); assay: UPITT_HCI_U2OS_AR_TIF2_Nucleoli_Antagonist: University of Pittsburgh U2OS Androgen Receptor-Transcriptional Intermediary Factor 2 (AR-TIF2) Antagonism High Content Imaging Assay for Nucleoli Translocation (AID 2283997)
How it was run: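 Antagonism is read as loss of nucleolar AR-RFP signal relative to DHT, imaged in U2OS cells also carrying GFP-TIF2. Compounds screened at 20 uM final, 0.2% DMSO; primary actives retested in triplicate.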

[7] = target: Nucleoli Translocation, AR (gene 367) (UniProt P10275); assay: UPITT_HCI_U2OS_AR_TIF2_Nucleoli_Agonist: University of Pittsburgh U2OS Androgen Receptor-Transcriptional Intermediary Factor 2 (AR-TIF2) Agonism High Content Imaging Assay for Nucleoli Translocation (AID 2283998)
How it was run: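 Red-tagged human androgen receptor co-expressed with GFP-tagged TIF2 serves as the binding reporter. Primary testing used 20 uM final (0.2% DMSO); follow-up dose response covered 0.195 to 50 uM final (0.5% DMSO).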

[8] = target: Ratio of Nucleoli Translocation and Cytoplasm, AR (gene 367) (UniProt P10275); assay: UPITT_HCI_U2OS_AR_TIF2_Nucleoli_Cytoplasm_Ratio_Agonist: University of Pittsburgh U2OS Androgen Receptor-Transcriptional Intermediary Factor 2 (AR-TIF2) Agonism High Content Imaging Assay for Ratio of Nucleoli Translocation and Cytoplasm (AID 2284000);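 also: hits raise the red nucleolar to cytoplasm ratio above vehicle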
How it was run: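 Compounds tested at 20 uM final in primary screen (0.2% DMSO) and 0.195-50 uM final in dose-response (0.5% DMSO). Imaging of human U2OS cells bearing RFP-AR and GFP-TIF2; endpoint is nucleoli/cytoplasm red signal ratio, positive direction relative to DMSO.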

[9] = TOX21_TR_RXR_BLA_Agonist_Followup_viability: Viability Assessment in the Tox21 Thyroid Hormone Receptor beta Retinoid X Receptor alpha (RXRa) Agonism Beta-lactamase (BLA) Follow-Up Assay (AID 2283970)
How it was run: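 CellTiter-Glo ATP quantitation as viability read-out in RXRa-bla HEK293T cells (2,500/well, charcoal-stripped 2% FBS medium), 16h compound incubation at 37C. Loss of signal versus DMSO taken as cytotoxicity, analyzed by bidirectional curve fitting.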

Chain of Ratio of Nucleoli Translocation and Cytoplasm, AR (gene 367) (P10275 whole entry, looked up): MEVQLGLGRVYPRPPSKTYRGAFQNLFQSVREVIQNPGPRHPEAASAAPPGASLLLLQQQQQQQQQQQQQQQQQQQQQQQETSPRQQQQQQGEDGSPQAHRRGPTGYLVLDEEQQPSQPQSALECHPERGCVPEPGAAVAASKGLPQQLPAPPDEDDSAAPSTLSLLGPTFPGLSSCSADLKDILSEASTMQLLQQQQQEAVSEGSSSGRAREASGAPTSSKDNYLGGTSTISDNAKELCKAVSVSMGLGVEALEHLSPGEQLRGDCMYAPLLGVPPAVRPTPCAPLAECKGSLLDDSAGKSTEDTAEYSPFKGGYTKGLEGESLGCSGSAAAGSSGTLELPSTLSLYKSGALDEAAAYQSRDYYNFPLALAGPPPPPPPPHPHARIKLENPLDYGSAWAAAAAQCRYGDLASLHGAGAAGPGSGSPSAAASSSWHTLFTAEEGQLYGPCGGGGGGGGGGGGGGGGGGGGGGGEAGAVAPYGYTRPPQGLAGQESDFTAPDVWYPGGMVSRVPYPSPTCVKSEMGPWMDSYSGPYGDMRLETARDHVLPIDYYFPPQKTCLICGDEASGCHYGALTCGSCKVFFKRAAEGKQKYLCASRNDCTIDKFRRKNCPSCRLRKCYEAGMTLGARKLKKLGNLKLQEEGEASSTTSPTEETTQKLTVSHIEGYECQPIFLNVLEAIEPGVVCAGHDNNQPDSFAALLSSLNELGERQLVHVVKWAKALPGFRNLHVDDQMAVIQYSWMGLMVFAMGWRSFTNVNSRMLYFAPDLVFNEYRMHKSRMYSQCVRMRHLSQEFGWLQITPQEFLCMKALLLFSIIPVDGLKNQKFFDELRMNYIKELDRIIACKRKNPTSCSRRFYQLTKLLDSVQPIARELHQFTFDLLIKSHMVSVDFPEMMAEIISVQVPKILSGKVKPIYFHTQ
Chain of Nucleoli Translocation, AR (gene 367) (P10275 whole entry, looked up): as above
Chain of Retinoic acid receptor RXR-alpha (Homo sapiens) (P19793 whole entry, looked up, the tested form may be a part): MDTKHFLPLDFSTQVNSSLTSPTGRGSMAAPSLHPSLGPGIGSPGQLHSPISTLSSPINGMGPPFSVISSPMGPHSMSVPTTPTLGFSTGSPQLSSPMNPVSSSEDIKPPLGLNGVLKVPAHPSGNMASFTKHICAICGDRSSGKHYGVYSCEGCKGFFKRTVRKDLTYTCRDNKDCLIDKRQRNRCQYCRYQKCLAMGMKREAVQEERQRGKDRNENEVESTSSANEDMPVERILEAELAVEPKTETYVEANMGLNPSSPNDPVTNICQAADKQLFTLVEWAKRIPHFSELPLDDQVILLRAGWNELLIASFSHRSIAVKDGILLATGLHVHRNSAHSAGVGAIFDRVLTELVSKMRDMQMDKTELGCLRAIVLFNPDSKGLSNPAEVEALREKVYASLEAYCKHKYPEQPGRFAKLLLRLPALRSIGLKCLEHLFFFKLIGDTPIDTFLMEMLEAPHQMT

SMILES: O=C1NS(=O)(=O)c2ccccc21
- AC50 [1]: 0.00978 µM (active)
- AC50 [2]: 0.00978 µM (active)

SMILES: CCCCCCCCCCCC
- AC50 [3]: 84.4 µM (active)
- outcome [1]: inactive
- outcome [2]: inactive

SMILES: Nc1ccn([C@@H]2O[C@H](CO)[C@@H](O)C2O)c(=O)n1 (stereo not given in full)
- outcome [4]: inactive
- outcome [5]: inactive

SMILES: OCC(CO)(CBr)CBr
- outcome [1]: inactive
- outcome [2]: inactive

SMILES: CCCCCCC(C)(C)C(=O)O
- outcome [6]: inactive
- outcome [7]: inactive
- outcome [8]: inactive

SMILES: Cc1cc(C(=C2C=CC(=Nc3ccc(S(=O)(=O)O)cc3)C=C2)c2ccc(Nc3ccc(S(=O)(=O)O)cc3)cc2)cc(S(=O)(=O)O)c1N
- outcome [6]: inactive
- outcome [8]: inactive

SMILES: CN(C)CCOC(c1ccccc1)c1ccccc1
- outcome [6]: inactive
- outcome [7]: inactive
- outcome [8]: inactive
- AC50 [1]: 4.98 µM (active)
- AC50 [2]: 4.98 µM (active)

SMILES: C=C(c1ccc(C(=O)O)cc1)c1cc2c(cc1C)C(C)(C)CCC2(C)C
- outcome [9]: inactive

SMILES: CCCCCCc1ccc(N)cc1
- outcome [6]: inactive
- outcome [7]: inactive
- AC50 [8]: 78.4 µM (active)

SMILES: COc1ccccc1NC(=O)c1cc2ccccc2cc1O
- AC50 [4]: 22 µM (active)
- AC50 [5]: 24.1 µM (active)

SMILES: O=C(NCc1ncc(C(F)(F)F)cc1Cl)c1c(Cl)cccc1Cl
- outcome [6]: inactive
- outcome [7]: inactive
- outcome [8]: inactive

SMILES: CCCCCCCCCC=CCC1CC(=O)OC1=O (stereo not given)
- AC50 [3]: 31.9 µM (active)
- outcome [6]: inactive
- outcome [8]: inactive

SMILES: O=P(O)(O)CCC(F)(F)C(F)(F)C(F)(F)C(F)(F)C(F)(F)C(F)(F)C(F)(F)C(F)(F)F
- AC50 [3]: 182 µM (active)

SMILES: CC1COCc2cc3c(cc21)C(C)(C)C(C)C3(C)C (stereo not given)
- AC50 [6]: 9.92 µM (active)

SMILES: CC(O)COc1ccccc1 (stereo not given)
- outcome [6]: inactive
- outcome [7]: inactive
- outcome [8]: inactive

SMILES: O=C(O)C(F)(F)OC(F)(F)C(F)(F)OC(F)(F)C(F)(F)OC(F)(F)C(F)(F)C(F)(F)C(F)(F)F
- AC50 [3]: 24.6 µM (active)

SMILES: Nc1cc(Cl)c(-c2cc(Cl)c(N)cc2Cl)cc1Cl
- AC50 [4]: 24.6 µM (active)
- AC50 [5]: 28 µM (active)

SMILES: CCCCC=O
- outcome [1]: inactive
- outcome [2]: inactive

SMILES: CC(C)c1c(C(=O)Nc2ccccc2)c(-c2ccccc2)c(-c2ccc(F)cc2)n1CC[C@@H](O)C[C@@H](O)CC(=O)O
- outcome [4]: inactive
- outcome [5]: inactive

SMILES: CCCCc1ccc2ccccc2c1S(=O)(=O)O
- outcome [7]: inactive
- outcome [8]: inactive

SMILES: Oc1ccc(Cc2ccccc2O)cc1
- AC50 [1]: 0.00292 µM (active)
- AC50 [2]: 0.000868 µM (active)

SMILES: CN(Cc1cnc2nc(N)nc(N)c2n1)c1ccc(C(=O)N[C@@H](CCC(=O)O)C(=O)O)cc1
- outcome [6]: inactive
- outcome [7]: inactive
- outcome [8]: inactive
